Here are results for 39 molecules from PubChem BioAssay (NCATS).

“And” between values parts separate entries of the source, which are not always exact repeats. Identical values can stand only once. Inconclusive results are not listed. Unmarked numbers belong to inactive results. The source made the active and inactive calls. Calls follow the shape of the dose curve; as a rule, active = well fitted activation curve with a large enough effect; inconclusive = small, poorly fitted or top-dose-only effect; inactive = no such curve, though single readings can be large or run the other way.
Potency is read from the fitted curve at half-maximal effect.

Cellular tumor antigen p53 (Homo sapiens), sequence (P04637 whole entry, looked up): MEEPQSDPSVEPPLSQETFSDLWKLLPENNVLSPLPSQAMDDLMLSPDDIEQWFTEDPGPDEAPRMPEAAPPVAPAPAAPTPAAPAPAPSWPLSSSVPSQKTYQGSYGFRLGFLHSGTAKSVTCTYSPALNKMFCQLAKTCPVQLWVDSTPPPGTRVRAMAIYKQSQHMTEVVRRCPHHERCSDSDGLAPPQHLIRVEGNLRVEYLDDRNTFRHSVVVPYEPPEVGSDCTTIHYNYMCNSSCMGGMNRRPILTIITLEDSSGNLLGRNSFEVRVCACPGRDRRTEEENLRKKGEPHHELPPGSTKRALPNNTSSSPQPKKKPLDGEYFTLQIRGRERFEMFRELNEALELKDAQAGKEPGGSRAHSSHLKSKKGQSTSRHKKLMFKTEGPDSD

The experiment concerns the target Cellular tumor antigen p53 (Homo sapiens) (UniProt P04637). The experiment can be described thus: Primary qHTS for small molecule compounds that upregulate eGFP-tagged delta133p53alpha (in N-terminal) cells. (AID 2060322). Also: nearly all actives have a fitted effect of over 75% in size.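 As to activation: cells pre-induced with doxycycline then dosed without doxycycline; series mostly up to about 56 µM; 0% = DMSO vehicle and 100% = reference activator.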 The following applies: NCI-H358 eGFP-delta133p53alpha fluorescence, 24 h; activation: stronger effect = higher value. Put shortly:
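NCI-H358 cells pre-induced 24 h with 10 ng/ml doxycycline for eGFP-delta133p53alpha, plated dox-free and exposed 24 h at 37C to titrated compounds. Fixed, Hoechst-stained; gated GFP peak intensity by laser scanning cytometry, normalized to DMSO (0%) and 57.5 uM 5-azacytidine (100%).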
Consider `CC(C)NCC(O)c1ccccc1Cl` (centres undefined), for which the activation is 21.8%. For the molecule `C=C1C[C@@H]2[C@H](CC[C@]3(C)C(=O)CC[C@@H]23)[C@@]2(C)C=CC(=O)C=C12`, the activation is -17.6%. For the molecule `CN1CCC(O)(c2ccc(F)cc2)C(C(=O)c2ccc(F)cc2)C1` (centres undefined), the activation was -14.1%. Regarding `CC(C)Oc1cccc(NC(=O)c2ccccc2C(F)(F)F)c1`, the activation is -17.6%. Turning to `C[C@@H]1CC2=CC(=O)CC[C@@H]2[C@H]2CC[C@@]3(C)[C@@H](CC[C@]3(C)O)[C@@H]21`, the activation is -3.35%. For `c1cc2c(cc1[C@H]1OC[C@H]3[C@H]1CO[C@H]3c1ccc3c(c1)OCO3)OCO2`, the activation was 13.9%.

As to `CC(O)CN1CCN(CC(=O)[O-])CCN(CC(=O)[O-])CCN(CC(=O)[O-])CC1.[Gd+3]` (centres undefined), the activation was -12.6%. With `Nc1ccc([N+](=O)[O-])cc1`, the activation is 28.8%. For `COP(=S)(OC)Oc1ccc(S(=O)(=O)N(C)C)cc1`, the activation is 5.86%. `CN(C)CCc1c[nH]c2cccc(OP(=O)(O)O)c12`: the activation is -1.69%. With `C[C@@]12OC(=O)[C@]1([C@@H](O)[C@@H]1C=CCCC1)NC(=O)[C@H]2CCCl`, the Potency is 2.73 µM (active). `CC1NCCOC1c1ccccc1` (centres undefined): the activation is 9.6%. Still for that read-out and setting: the value for `COC(C)(C)CCCC(C)C/C=C/C(C)=C/C(=O)OC(C)C` (centres undefined) was -11.9%; that for `COc1ccc2[nH]cc(CCN(C(C)C)C(C)C)c2c1` was 23.2%. Consider `COc1cc(C[C@@H](C)N)c(OC)cc1Br`, for which the activation is -17.5%.

`O=C(O)c1ccc2[nH]cc(CCCCN3CC=C(c4ccccc4)CC3)c2c1`: the activation is -5.08%. Take `CCC(C)C(C)(COC(N)=O)COC(N)=O` (centres undefined): the activation is 8.37%. Turning to `COP(=S)(OC)Oc1ccc(SC)c(C)c1`, the activation was -15.9%. As for `C=C1C[C@H]2[C@H]3CCC(=O)[C@@]3(C)CC[C@@H]2[C@@]2(C)C=CC(=O)C=C12`, the activation is 3.97%. On the same count and under the same terms, the result for `CCC(COC(=O)c1cc(OC)c(OC)c(OC)c1)(c1ccccc1)N(C)C` (centres undefined) reads -7.34%; that for `CCCOC(=O)c1cncn1C(C)c1ccccc1` (centres undefined), 17.5%. As for `CCOC(=O)C(c1c(O)c2ccccc2oc1=O)c1c(O)c2ccccc2oc1=O`, the activation is -3.95%. With `CC(=O)C1CCOC1=O` (centres undefined), the activation was -9.21%. As to `CN(C)CCc1c[nH]c2cccc(O)c12`, the activation was 15.3%. Take `C#CCOC(C(=O)OCCN(C)C)(c1ccccc1)c1ccccc1`: the activation was -6.21%. Same read-out and setting: the value for `CCCN1CCO[C@@H]2c3cc(O)ccc3OC[C@@H]21` was 15.2%.

`CCOC(=O)CC(SP(=S)(OC)OC)C(=O)OCC` (centres undefined): the activation is -9.21% and 9.21%. Still for that read-out and setting: the value for `C[C@]12CCC(=O)C(O)=C1CC[C@@H]1[C@H]3CCC(=O)[C@@]3(C)CC[C@@H]12` was -8.48%; that for `CCC(=O)OC1CCC2C3CCC4=CC(=O)CC[C@@]4(C)C3CC[C@]12C` (some centres undefined) was 14.6%. The same measure, in the same setting: the value for `O=c1n(Cl)c(=O)n(Cl)c(=O)n1Cl` was 6.21%; that for `O=C(N/N=C/c1ccc([N+](=O)[O-])o1)c1cc([N+](=O)[O-])cc([N+](=O)[O-])c1O` was -6.21%.

For `C=C1CC[C@@]2(O)[C@H]3Cc4ccc(O)c5c4[C@@]2(CCN3CC2CC2)[C@H]1O5`, the activation was 6.21%. Consider `C=CC[C@]1(O)CC[C@H]2[C@@H]3CCC4=CC(=O)CCC4=C3C=C[C@@]21C`, for which the activation was -4.18%. On to `CN(C)CCc1c[nH]c2ccc(O)cc12`, for which the activation is 5.08%.

Regarding `C[C@H]([C@H](O)CCC(C)(C)O)[C@H]1CC[C@@]2(O)C3=CC(=O)[C@@H]4C[C@@H](O)[C@@H](O)C[C@]4(C)[C@@H]3CC[C@]12C`, the activation was -1.72%.

In the case of `CO/C=C(/C(=O)OC)c1ccccc1Oc1cc(Oc2ccccc2C#N)ncn1`, the activation was -36.8%. In the case of `CC(=CCCC1=CCC(C2=CC(=O)OC2O)OC1O)CCC1=C(C)CCCC1(C)C` (centres undefined), the activation was 16.4%.

In the case of `CC[n+]1c(-c2ccccc2)c2cc(N)ccc2c2ccc(N)cc21`, the Potency is 19.5 µM (active). Take `CC1=C(C(=O)O)N2C(=O)[C@@H](N)[C@H]2SC1`: the activation was -3.35%.
